In PubChem BioAssay:
The source made the active and inactive calls.

How the values were obtained:
[1] = system: Human papillomavirus type 1a protein E7 (residues 44-93); assay: HPV1a E7 fragment binders on microarrays, primary screen, biochemical, small-molecule microarray, residues 44-93, 635 nm fluorescence (AID 1108); details: small-molecule microarray binding, fluorescence 635 nm; higher = more signal;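 further: E7 fragment applied at 1 µg/mL in TBST for 1 h at 4 C; score combines spot fluorescence with its signal to noise ratio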
[2] = modulators of HCV replicon luciferase signal, primary screen, HCV replication inhibitor project, Huh7 cells, luciferase reporter (AID 1109); details: 48 h, higher = more signal;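 further: huh7 hepatoma cells harbouring a luciferase neomycin HCV replicon reporter; luciferase luminescence as measure of HCV replicon replication; test concentration not given here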
[3] = biological target: Left-right determination factor 2 (Homo sapiens) (UniProt O00292); assay: LEFTY2 binders on small-molecule microarrays, primary screen, biochemical, small-molecule microarray, 635 nm fluorescence scan (AID 1110); details: LEFTY2 binding, higher = more signal
[4] = biological target: Calmodulin-1 (Homo sapiens) (UniProt P0DP23); assay: CALM1 binders on microarrays, EGTA buffer, profiling panel, biochemical, small-molecule microarray, Cy5-labelled CALM1 (AID 1111); details: Cy5-CALM1 binding fluorescence, higher = more signal;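 further: labelled calmodulin applied in Tris saline Tween buffer holding calcium plus EGTA and DTT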
[5] = biological target: Calmodulin-1 (Homo sapiens) (UniProt P0DP23); assay: calcium-bound CALM1 binders on microarrays, profiling panel, artefact control for SMM control-protein annotation, biochemical, small-molecule microarray, Cy5-labelled CALM1, plus calcium (AID 1112); details: Cy5-CALM1 binding fluorescence, higher = more signal;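 further: score merges spot fluorescence with signal to noise from triplicate slides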
[6] = small-molecule microarray binders of probe aWnt5a, primary screen, biochemical, biotinylated probe, 635/667 nm fluorescence (AID 1113); details: higher = more signal;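 further: score merges 667 nm fluorescence intensity with signal-to-noise per printed feature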
[7] = small-molecule microarray binders of probe aShh, primary screen, biochemical, biotinylated probe, 635/667 nm fluorescence (AID 1114); details: higher = more signal;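 further: probe is biotin-labelled aShh protein from a stem cell growth factor screen; measures binding of labelled protein to compounds printed on the slide; score merges feature fluorescence at 667 nm with signal-to-noise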
[8] = small-molecule microarray binders of probe aNog, primary screen, biochemical, biotinylated probe, 635/667 nm fluorescence (AID 1115); details: higher = more signal;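 further: probe is biotinylated aNog protein used at 0.15 µg/mL for 1 h at 4 C; z-score combines 667 nm fluorescence of each spot with its signal to noise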
[9] = biological target: Torsin-1A-interacting protein 1 (Homo sapiens) (UniProt Q5JTV8); assay: LAP1 binders from COS7 cell lysate, primary screen, small-molecule microarray, 635/667 nm fluorescence (AID 1116); details: COS7-hLAP1 lysate binding, 635 nm fluorescence, higher = more signal
[10] = biological target: Alpha-bungarotoxin (Bungarus multicinctus) (UniProt P60615); assay: alpha-bungarotoxin binders on microarray, profiling panel, artefact control for SMM control protein annotation, biochemical, small-molecule microarray, Alexa647 label, 635/667 nm fluorescence (AID 1117); details: alpha-BTX-A647 binding fluorescence, higher = more signal
[11] = biological target: Albumin (Bos taurus) (UniProt P02769); assay: bovine serum albumin binders on microarray, profiling panel, artefact control for SMM control protein annotation, biochemical, small-molecule microarray, Alexa647 label, 635/667 nm fluorescence (AID 1118); details: BSA-A647 binding, fluorescence 635 nm, higher = more signal;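 further: score merges 667 nm emission intensity and signal-to-noise per printed compound spot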
[12] = small-molecule microarray binders of probe aXIP, primary screen, biochemical, NeuroSMM set, 635/667 nm fluorescence (AID 1119); details: higher = more signal, called active from +8 up or from −8 down;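 further: probe is the protein aXip251-270 applied at 1 µg/mL to compound-printed slides; binding of probe to printed compounds measured as 667 nm fluorescence plus signal to noise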
[13] = small-molecule binders of probe aNOTCH3, primary screen, biochemical, small-molecule microarray, 635/667 nm fluorescence (AID 1120); details: higher = more signal;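 further: probe is a biotin-tagged antibody raised against NOTCH3 rather than NOTCH3 protein; score merges spot fluorescence near 667 nm with spot signal to noise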
[14] = small-molecule binders of probe aNOTCH2, primary screen, biochemical, small-molecule microarray, 635/667 nm fluorescence (AID 1121); details: higher = more signal;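 further: score merges feature fluorescence read at 667 nm with its signal to noise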
[15] = biological target: Carbonic anhydrase 2 (Homo sapiens) (UniProt P00918); assay: CAII small-molecule binders, profiling panel, biochemical, small-molecule microarray, Alexa647-labelled CAII (AID 1122); details: CAII-A647 binding fluorescence, higher = more signal
[16] = COS7 lysate on small-molecule microarray, probe aHis, 635 nm (AID 1123); details: COS7 cell lysate, fluorescence, higher = more signal;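 further: z-score combines 667nm fluorescence intensity with signal-to-noise per printed compound spot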
[17] = compound binding in COS7 lysate, probe aLAP1, primary screen, cell lysate, small-molecule microarray (AID 1124); details: probe aLAP1, fluorescence, higher = more signal;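 further: lysate comes from COS7 cells expressing LAP1 and is applied at 0.3 µg/mL; score merges spot fluorescence near 667 nm with signal-to-noise over triplicate slides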
[18] = system: Sam68 (KHDRBS1); assay: Sam68 small-molecule binders, primary screen, biochemical, small-molecule microarray, 635 nm fluorescence (AID 1125); details: small-molecule microarray binding, higher = more signal;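 further: score merges 667 nm channel intensity with signal to noise over triplicate slides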
[19] = system: Chordin-like protein 2 (CHRDL2); assay: CHRDL2 small-molecule binders, primary screen, biochemical, small-molecule microarray, 635 nm fluorescence (AID 1126); details: small-molecule microarray binding, fluorescence 635 nm; higher = more signal;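 further: printed compound slides probed with Chrdl2 protein at 4 µg/mL for 1 h at 4 C; score merges 667 nm emission intensity with signal to noise over three replicate slides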
[20] = biological target: Concanavalin-A (Canavalia ensiformis) (UniProt P02866); assay: ConA small-molecule binders, primary screen, artefact control for SMM control protein annotation, biochemical, small-molecule microarray, Alexa647 label, 635 nm (AID 1127); details: ConA-A647 binding fluorescence, higher = more signal;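 further: z combines 667 nm emission intensity with signal-to-noise across three replicate slides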
Concanavalin-A (Canavalia ensiformis), sequence (P02866 whole entry, looked up): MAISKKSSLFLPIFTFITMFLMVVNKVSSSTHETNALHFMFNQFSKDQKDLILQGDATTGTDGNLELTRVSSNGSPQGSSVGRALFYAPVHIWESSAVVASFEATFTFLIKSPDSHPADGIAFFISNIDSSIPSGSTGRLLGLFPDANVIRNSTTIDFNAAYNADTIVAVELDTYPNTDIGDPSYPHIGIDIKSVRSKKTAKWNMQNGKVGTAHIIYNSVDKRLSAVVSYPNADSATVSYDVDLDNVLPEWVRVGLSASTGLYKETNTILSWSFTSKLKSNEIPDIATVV

Alpha-bungarotoxin (Bungarus multicinctus), sequence (P60615 whole entry, looked up): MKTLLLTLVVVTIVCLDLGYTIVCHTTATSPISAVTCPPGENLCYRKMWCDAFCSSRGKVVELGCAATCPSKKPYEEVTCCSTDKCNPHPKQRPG
Albumin (Bos taurus), sequence (P02769 whole entry, looked up): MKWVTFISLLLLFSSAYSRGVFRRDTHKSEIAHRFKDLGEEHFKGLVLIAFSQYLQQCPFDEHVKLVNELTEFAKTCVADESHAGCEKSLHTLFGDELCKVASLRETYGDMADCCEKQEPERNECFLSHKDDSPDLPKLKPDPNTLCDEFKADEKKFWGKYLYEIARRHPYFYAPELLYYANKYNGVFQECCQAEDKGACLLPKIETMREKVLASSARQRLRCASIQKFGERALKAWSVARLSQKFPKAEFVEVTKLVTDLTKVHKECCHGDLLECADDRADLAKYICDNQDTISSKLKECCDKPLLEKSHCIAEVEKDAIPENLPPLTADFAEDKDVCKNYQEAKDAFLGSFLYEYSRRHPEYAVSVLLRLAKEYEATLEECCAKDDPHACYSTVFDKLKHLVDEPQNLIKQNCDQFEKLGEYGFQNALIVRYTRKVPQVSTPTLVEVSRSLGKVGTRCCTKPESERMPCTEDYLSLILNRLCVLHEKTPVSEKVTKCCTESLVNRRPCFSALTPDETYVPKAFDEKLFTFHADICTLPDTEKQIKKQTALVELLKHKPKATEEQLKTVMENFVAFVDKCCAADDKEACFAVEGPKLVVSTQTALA
Left-right determination factor 2 (Homo sapiens), sequence (O00292 whole entry, looked up): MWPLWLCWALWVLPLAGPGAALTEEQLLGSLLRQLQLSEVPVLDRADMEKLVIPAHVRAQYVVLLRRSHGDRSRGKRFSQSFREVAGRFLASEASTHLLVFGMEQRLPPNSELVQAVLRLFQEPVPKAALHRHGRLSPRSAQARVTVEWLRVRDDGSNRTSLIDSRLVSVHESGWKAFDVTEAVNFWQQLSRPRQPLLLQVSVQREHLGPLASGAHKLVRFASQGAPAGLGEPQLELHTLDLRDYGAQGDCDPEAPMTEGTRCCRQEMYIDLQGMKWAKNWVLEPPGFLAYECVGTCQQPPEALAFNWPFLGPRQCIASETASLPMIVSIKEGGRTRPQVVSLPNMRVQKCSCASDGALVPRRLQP
Torsin-1A-interacting protein 1 (Homo sapiens), sequence (Q5JTV8 whole entry, looked up): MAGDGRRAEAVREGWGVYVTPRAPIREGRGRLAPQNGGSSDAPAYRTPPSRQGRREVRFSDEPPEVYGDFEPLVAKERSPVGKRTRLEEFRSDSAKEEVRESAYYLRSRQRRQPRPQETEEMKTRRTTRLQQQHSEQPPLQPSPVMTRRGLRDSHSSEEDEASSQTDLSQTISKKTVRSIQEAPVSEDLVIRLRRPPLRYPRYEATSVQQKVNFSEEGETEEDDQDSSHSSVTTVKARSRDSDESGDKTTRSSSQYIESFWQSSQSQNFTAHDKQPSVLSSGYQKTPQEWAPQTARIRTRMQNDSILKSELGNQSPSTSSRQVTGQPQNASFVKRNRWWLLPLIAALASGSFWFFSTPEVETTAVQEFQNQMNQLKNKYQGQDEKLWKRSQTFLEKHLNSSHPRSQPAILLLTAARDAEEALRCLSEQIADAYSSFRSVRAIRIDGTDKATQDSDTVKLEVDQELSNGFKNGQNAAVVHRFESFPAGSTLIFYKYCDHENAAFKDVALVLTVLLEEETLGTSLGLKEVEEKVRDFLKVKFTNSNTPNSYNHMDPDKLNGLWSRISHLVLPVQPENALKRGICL

Row | Compound | composite z-score [1] | z-score [2] | composite z-score [3] | composite z-score [4] | composite z-score [5] | composite z-score [6] | composite z-score [7] | composite z-score [8] | composite z-score [9] | composite z-score [10] | composite z-score [11] | composite Z-score [12] | composite z-score [13] | composite z-score [14] | composite z-score [15] | composite z-score [16] | composite z-score [17] | composite z-score [18] | composite z-score [19] | composite z-score [20]
1 | CCCCN1CC=CC23O[C@@H]4/C=C\CCC(C)OC(=O)C4[C@H]2C(=O)N(CCCCCCO)[C@@H]3C1=O (stereo not given in full) | 0.111 | -0.0691 | -0.567 | 0.119 | 0.282 | 0.0321 | -0.0709 | -0.168 | 1.47 | -0.637 | 0.5 | -0.59 (inactive) | -0.307 | -0.228 | 0.86 | 0.177 | 0.54 | -0.168 | -0.361 | -0.34
2 | COC(=O)C1(Cc2ccccc2)C=C2C(=C(C(C)C)C(=O)C2C)CN1 (stereo not given) | -0.549 | -0.735 | -1.41 | 1.09 | 1.54 | 0.152 | 0.109 | 0.593 | 1.73 | -0.473 | 0.628 | 2.34 (inactive) | 0.183 | 0.168 | 0.676 | 1.62 | 0.6 | -1.52 | -1.3 | -1.83
3 | C=C[C@@H](C)[C@H](OC(=O)Nc1ccc(SC)cc1)c1ccc(OCCO)cc1 | -0.868 | 2.09 | -1.03 | -0.163 | 0.649 | 0.0423 | -0.206 | 1.41 | -0.111 | 0.0265 | -0.145 | -0.109 (inactive) | 0.132 | -0.259 | 0.449 | 0.476 | -0.0181 | -0.867 | -0.61 | -0.345
4 | C=CCN1C(=O)[C@@]2(O[C@@H](CCO)[C@H]([Si](C)(C)c3ccc(OC)cc3)[C@H]2C)c2cc(N3C(=O)c4ccccc4Oc4ccccc43)ccc21 | -0.719 | -5.16 | 0.163 | 1.4 | 0.927 | 0.0181 | -0.186 | 0.0061 | 0.669 | 0.328 | 0.593 | 0.0553 (inactive) | -0.145 | -0.133 | 0.307 | 1.15 | 0.478 | 0.522 | -0.0806 | 0.854
5 | CC(C)(C)OC(=O)CC[C@]1(C(=O)NCCN2CCOCC2)N=C(c2ccc(OCCCO)cc2)O[C@H]1c1ccccc1 | 1.18 | 0.0186 | -0.103 | 1.78 | 0.598 | -0.0203 | -0.153 | 0.593 | -0.299 | 1.57 | 0.824 | -0.985 (inactive) | 0.0636 | -0.075 | 0.745 | 2.28 | -0.657 | 0.218 | -1.21 | 1.16
6 | CCCC=C(CCC)[C@@H](NP(=O)(c1ccccc1)c1ccccc1)c1ccc(C(F)(F)F)cc1 | 1.13 | -0.475 | 0.0293 | 0.0848 | -0.33 | 0.474 | 0.135 | -0.301 | 0.145 | 0.109 | 0.179 | -0.349 (inactive) | 0.26 | 0.0684 | -0.0457 | 0.442 | 0.207 | 1.14 | -0.13 | -0.482
7 | CCOC(=O)C[C@H]1[C@H](OC(=O)c2ccccc2-c2ccccc2)[C@@H](NC(=O)CC(C)C)c2cc(OCCCO)ccc2N1C(=O)c1ccc2ccccc2n1 | 0.046 | -0.578 | 0.186 | 0.844 | -0.456 | -0.124 | -0.0769 | -0.134 | 0.171 | 0.719 | 0.641 | 0.675 (inactive) | -0.0031 | -0.13 | 0.431 | 0.578 | 0.452 | 0.569 | 0.224 | 0.629
8 | CC(=O)NCCCC[C@@H]1NC(=O)[C@@H]2C[C@H](C(=O)O)[C@H](c3ccc(O)cc3)N2C1=O | -0.745 | 0.117 | -2.7 | -0.329 | 0.104 | -0.184 | -0.221 | -0.33 | -0.998 | -0.371 | -0.757 | 1.77 (inactive) | -0.594 | -0.1 | 0.658 | -0.0142 | -0.0574 | -1.04 | -0.755 | 0.092
9 | C=C(CCCC)/C(=C/C[C@@H](OC(C)=O)c1ccc(CO)o1)c1cc(C(=O)OC)ccc1OC | 1.45 | -1.79 | 0.26 | 0.723 | 0.0443 | -0.0758 | -0.232 | 0.141 | 0.886 | 1.28 | 0.557 | 0.378 (inactive) | -0.0195 | -0.0741 | 0.57 | 0.69 | 0.557 | 1.29 | 0.182 | 0.851
10 | [N-]=[N+]=NCc1ccccc1C[C@@]1(C(=O)N2CCCCC2)N=C(c2ccc(OCCCO)cc2)O[C@@H]1c1ccccc1N=[N+]=[N-] | 1.37 | -1.04 | -0.0573 | 1.43 | 0.795 | -0.392 | -0.284 | -0.919 | 0.209 | 0.809 | 0.79 | 0.131 (inactive) | 0.0522 | -0.13 | 0.378 | 2.1 | -0.0562 | 1.09 | -0.186 | 1.08
11 | C=CCNC(=O)[C@@H]1[C@H]2C(=O)O[C@H](c3ccccc3)[C@H](c3ccccc3)N2[C@H](c2ccccc2OCCO)[C@@]12C(=O)N(C(=O)OCCOC)c1ccc(C#CC3=CCCCC3)cc12 | 0.829 | -2.12 | 0.167 | 0.743 | -0.0835 | -0.124 | -0.0553 | 0.394 | 1.15 | 1.59 | 0.706 | 2.45 (inactive) | -0.0699 | -0.0664 | 0.467 | 1.76 | -0.218 | 1.28 | 0.741 | 1.12
